# Results: PubChem BioAssay (NCATS)
# Records with an inconclusive call do not appear. Active and inactive are the calls of the source. Unless noted, calls come from the whole dose curve; as a rule, active = well fitted inhibition curve with a large enough effect; inconclusive = small, poorly fitted or top-dose-only effect; inactive = flat fitted curve, though single readings scatter.
# Key:
# [1] = tested on: 7G8; assay: qHTS profiling for inhibitors of Plasmodium falciparum proliferation (AID 504749); note: potency is the fitted concentration of half-maximal effect; nearly all actives have a fitted effect of over 60% in size; conditions: P. falciparum in erythrocytes, SYBR Green DNA, 72 h; series mostly up to 28.7 µM
# Method in brief: (§1)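 Fluorescence of SYBR Green-bound parasite DNA, read at 485/535 nm, served as the growth measure. Infected erythrocytes were cultured with compound 72 h; artemisinin (0.29 uM) and DMSO wells defined the normalization range.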
# [2] = tested on: CP191; assay: as above; conditions: P. falciparum in erythrocytes, SYBR Green DNA, 72 h; series mostly up to 28.7 µM
# Method in brief: as §1
# [3] = tested on: CP194; assay: as above; conditions: P. falciparum in erythrocytes, SYBR Green DNA, 72 h; series mostly up to 28.7 µM
# Method in brief: as §1
# [4] = tested on: CP201; assay: as above; conditions: P. falciparum in erythrocytes, SYBR Green DNA, 72 h; series mostly up to 28.7 µM
# Method in brief: as §1
# [5] = tested on: CP203; assay: as above; conditions: P. falciparum in erythrocytes, SYBR Green DNA, 72 h; series mostly up to 28.7 µM
# Method in brief: as §1
# [6] = tested on: CP211; assay: as above; conditions: P. falciparum in erythrocytes, SYBR Green DNA, 72 h; series mostly up to 28.7 µM
# Method in brief: as §1
# [7] = tested on: CP215; assay: as above; conditions: P. falciparum in erythrocytes, SYBR Green DNA, 72 h
# Method in brief: as §1
# [8] = qHTS drug screen for cell cycle checkpoint inhibitors in PARPi-resistant BRCA-mutant ovarian cancer cell lines. (AID 1963452; calls by dose curve); conditions: PEO1/OlaR viability, CellTiter-Glo luminescence, 96 h, stronger effect = lower value
# Method in brief: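 PEO1, PEO4 and PEO1/OlaR ovarian cancer cells, 600 per well, exposed 96 h at 37C to a dilution series. Viability read by CellTiter-Glo luminescence, normalized to DMSO and empty wells; activity summarized as Z-AUC.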
# [9] = qHTS profiling for inhibitors of Plasmodium falciparum proliferation (AID 504749); note: potency is the fitted concentration of half-maximal effect; nearly all actives have a fitted effect of over 60% in size; conditions: P. falciparum in erythrocytes, SYBR Green DNA, 72 h
# Method in brief: as §1
# [10] = tested on: 3D7; assay: as above; conditions: P. falciparum in erythrocytes, SYBR Green DNA, 72 h; series mostly up to 28.7 µM
# Method in brief: as §1
# [11] = tested on: AA1029; assay: as above; conditions: P. falciparum in erythrocytes, SYBR Green DNA, 72 h; series mostly up to 28.7 µM
# Method in brief: as §1
# [12] = tested on: AS120; assay: as above; conditions: P. falciparum in erythrocytes, SYBR Green DNA, 72 h; series mostly up to 28.7 µM
# Method in brief: as §1
# [13] = tested on: ATS189; assay: as above; conditions: P. falciparum in erythrocytes, SYBR Green DNA, 72 h; series mostly up to 28.7 µM
# Method in brief: as §1
# [14] = tested on: ATS95; assay: as above; conditions: P. falciparum in erythrocytes, SYBR Green DNA, 72 h
# Method in brief: as §1
# [15] = tested on: C2A; assay: as above; conditions: P. falciparum in erythrocytes, SYBR Green DNA, 72 h; series mostly up to 28.7 µM
# Method in brief: as §1
# [16] = tested on: CP185; assay: as above; conditions: P. falciparum in erythrocytes, SYBR Green DNA, 72 h; series mostly up to 28.7 µM
# Method in brief: as §1
# [17] = tested on: CP192; assay: as above; conditions: P. falciparum in erythrocytes, SYBR Green DNA, 72 h; series mostly up to 28.7 µM
# Method in brief: as §1
# [18] = tested on: CP217; assay: as above; conditions: P. falciparum in erythrocytes, SYBR Green DNA, 72 h; series mostly up to 28.7 µM
# Method in brief: as §1
# [19] = tested on: CP237; assay: as above; conditions: P. falciparum in erythrocytes, SYBR Green DNA, 72 h
# Method in brief: as §1
# [20] = measured here: PEO1 parental Z-AUC
structure (smiles),measurement,setting,value
COC1C(OC(=O)/C=C/C=C/C=C/C=C/C(=O)O)CCC2(CO2)C1C1(C)OC1CC=C(C)C (centres undefined),Potency,[1],0.0056 µM (active)
same,Potency,[2],0.0501 µM (active)
same,Potency,[3],0.536 µM (active)
same,Potency,[4],7.57 µM (active)
same,Potency,[5],2.69 µM (active)
same,Potency,[6],0.0379 µM (active)
same,Potency,[7],6.01 µM (active)
Cn1cc(-c2ccc(F)c(C(F)(F)F)c2)nc1C1CCN(c2ncnc3[nH]ncc23)CC1,Z-AUC,[8],-0.225 (inactive)
same,Z-AUC,[8]; [20],-0.264
same,Z-AUC,[8]; measured here: PEO4 Z-AUC,-0.487
O=C(Nc1ccc2[nH]nc(-c3ccncc3)c2c1)[C@@H]1CCN(CC(=O)N2CCN(c3ccc(-c4ncccn4)cc3)CC2)C1,Z-AUC,[8],-0.198 (inactive)
same,Z-AUC,[8]; [20],-1.04
same,Z-AUC,[8]; measured here: PEO4 Z-AUC,-0.706
CCNC1(C(N)=O)CCN(c2ncnc3c2nc(-c2ccccc2Cl)n3-c2ccc(Cl)cc2)CC1,Z-AUC,[8],0.84 (inactive)
same,Z-AUC,[8]; [20],0.367
same,Z-AUC,[8]; measured here: PEO4 Z-AUC,0.247
C=CC(=O)Nc1cccc(Nc2nc(Nc3ccc(NC4CN(CCF)C4)cc3OC)ncc2C(F)(F)F)c1,Z-AUC,[8],0.83 (inactive)
same,Z-AUC,[8]; [20],0.499
same,Z-AUC,[8]; measured here: PEO4 Z-AUC,0.584
Cc1cn(CCN2CCN(c3ccccc3-c3cc(C#N)cc(C(=O)NCCCN4CCCC4)c3)CC2)c2ccccc12,Z-AUC,[8],-0.259 (inactive)
same,Z-AUC,[8]; [20],-0.4
same,Z-AUC,[8]; measured here: PEO4 Z-AUC,-0.379
Cc1[nH]c2ccc(F)cc2c1-c1nc2c3cccnc3c3ncccc3c2[nH]1,Z-AUC,[8],-1.49 (inactive)
same,Z-AUC,[8]; [20],-0.715
same,Z-AUC,[8]; measured here: PEO4 Z-AUC,-1.31
C=CCNC1=C2C[C@@H](C)C[C@H](OC)[C@H](O)[C@@H](C)/C=C(\C)[C@H](OC(N)=O)[C@@H](OC)/C=C\C=C(/C)C(=O)NC(=CC1=O)C2=O,Z-AUC,[8],-0.418 (inactive)
same,Z-AUC,[8]; [20],-0.98
same,Z-AUC,[8]; measured here: PEO4 Z-AUC,-0.867
same,Potency,[9]; parasite line A,1.41 µM (active)
same,Potency,[9]; parasite line B,2.24 µM (active)
same,Potency,[10],2.24 µM (active)
same,Potency,[1],0.447 µM (active)
same,Potency,[11],1.41 µM (active)
same,Potency,[12],1.41 µM (active)
same,Potency,[13],2.24 µM (active)
same,Potency,[14],2 µM (active)
same,Potency,[15],2 µM (active)
same,Potency,[16],2.51 µM (active)
same,Potency,[2],2 µM (active)
same,Potency,[17],4.26 µM (active)
same,Potency,[3],4.26 µM (active)
same,Potency,[4],6.75 µM (active)
same,Potency,[5],3.79 µM (active)
same,Potency,[6],3.79 µM (active)
same,Potency,[7],4.78 µM (active)
same,Potency,[18],2 µM (active)
same,Potency,[19],1.26 µM (active)
Cc1cc(F)c(C(=O)Nc2cccc(-c3nncn3C(C)C)n2)cc1-n1cnc(C2CC2)c1,Z-AUC,[8],-0.535 (inactive)
same,Z-AUC,[8]; [20],-0.555
same,Z-AUC,[8]; measured here: PEO4 Z-AUC,-0.37
O=C(NCCCNc1nc(Nc2cccc(CN3CCOCC3)c2)ncc1C1CC1)C1CCC1,Z-AUC,[8],-0.249 (inactive)
same,Z-AUC,[8]; [20],-0.12
same,Z-AUC,[8]; measured here: PEO4 Z-AUC,-0.429
CCOC(=O)[C@@]1(CCCCCCOc2ccc(Cl)cc2)CO1,Z-AUC,[8],1.19 (inactive)
same,Z-AUC,[8]; [20],1.19
same,Z-AUC,[8]; measured here: PEO4 Z-AUC,1.21
CCCCOC(=O)NS(=O)(=O)c1sc(CC(C)C)cc1-c1ccc(Cn2ccnc2)cc1,Z-AUC,[8],0.282 (inactive)
same,Z-AUC,[8]; [20],0.365
same,Z-AUC,[8]; measured here: PEO4 Z-AUC,0.449
